From PubChem BioAssay (NCATS)
Results filed as inconclusive are left out. Entries that show only a call come without a potency. Values without a mark were called inactive. Calls of active or inactive are those of the source. Calls come from the whole dose curve; as a rule, active = well fitted activation curve with a large enough effect; inconclusive = small, poorly fitted or top-dose-only effect; inactive = flat fitted curve, though single readings scatter.

Experiment: Primary redox qHTS assay for identification of artifact compounds. (AID 1845223)
Conditions: Amplex Red/HRP redox cycling with DTT, fluorescence; series mostly up to 53.8 µM
How it was run: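 Redox-cycling detection via DTT (250 uM final) oxidation coupled to Amplex Red (25 uM)/HRP (250 mU/mL) in HBSS. 15 min preincubation plus 30 min after DTT, room temperature. Ex/Em 525/598 nm; 4-parameter Hill fit against DMSO and 10 uM DA3003.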

Q: With `O=[N+]([O-])c1cc(Cl)ccc1S(=O)(=O)N1CCN(Cc2ccccc2)CC1` as the compound, how does the Potency read?
A: inactive

Q: Which Potency does the source give for `O=C(O)C[C@H]1CCC(=O)[C@@H]1C/C=C\CCO` here?
A: inactive

Q: Which Potency does the source give for `CC1(C)CC[C@]2(C(=O)O)[C@H](O)C[C@]3(C)C(=CCC4[C@@]5(C)CC[C@H](O[C@@H]6OC[C@@H](O)[C@H](O)[C@H]6O)[C@@](C)(C(=O)O)C5CC[C@]43C)[C@@H]2C1` (stereo partly specified) here?
A: inactive

Q: Which Potency does the source give for `COc1cc(/C=C/CO[C@@H]2O[C@H](CO)[C@@H](O)[C@H](O)[C@H]2O)cc(OC)c1O[C@@H]1O[C@H](CO)[C@@H](O)[C@H](O)[C@H]1O` here?
A: inactive

Q: Which Potency does the source give for `CC(C)C1NC(=O)C2CCCN2C1=O` (stereo unspecified) here?
A: inactive

Q: Which Potency does the source give for `CC1(C)CC[C@]2(C(=O)O)CC[C@]3(C)C(=CCC4[C@@]5(C)CC[C@H](O[C@@H]6O[C@H](C(=O)O)[C@@H](O)[C@H](O)[C@H]6O)C(C)(C)C5CC[C@]43C)C2C1` (stereo partly specified) here?
A: inactive

Q: For `CC/C=C\CC1C(CC(=O)O)CCC1OC1OC(CO)C(O)C(O)C1O` (stereo unspecified), which Potency is on record?
A: inactive

Q: With `NCCCCN(Cc1nc2ccccc2[nH]1)[C@H]1CCCc2cccnc21` as the compound, how does the Potency read?
A: inactive

Q: With `COC1OC(O)C2(CCC3(O2)C(C)CC2OC(=O)C4(C)CCCC3(C)C24)C1O` (stereo unspecified) as the compound, how does the Potency read?
A: inactive

Q: For `COc1ccc(/C=C/C(=O)N2CCCC2)cc1`, which Potency is on record?
A: inactive

Q: For `C=CC(C)(O)C1CC2C3(C)CCCC(C)(C)C3C(O)C(O)C2(C)O1` (stereo unspecified), which Potency is on record?
A: inactive

Q: Which redox activity (% of DA3003) does the source give for `C[C@@H]1O[C@@H](O[C@H]2[C@H](OC(=O)[C@]34CCC(C)(C)C[C@H]3C3=CCC5[C@@]6(C)C[C@@H](O)[C@@H](O)[C@@](C)(CO)C6[C@H](O)C[C@@]5(C)[C@]3(C)CC4)OC[C@H](O)[C@@H]2O)[C@H](O)[C@H](O)[C@H]1O[C@@H]1OC[C@@H](O)[C@H](O[C@H]2O[C@H](C)[C@@H](O)[C@H](O)[C@@H]2O)[C@H]1O` (stereo partly specified) here?
A: 18.5% [at 11.5 µM]

Q: Which Potency does the source give for `C=C(C)C(O)COc1ccc(CC(=O)O)cc1` (stereo unspecified) here?
A: inactive

Q: With `C[C@H]1[C@H](C)CC[C@]2(C(=O)O)CC[C@]3(C(=O)O)C(=CCC4[C@@]5(C)CC[C@H](O[C@@H]6O[C@@H](C)[C@H](O)[C@@H](O)[C@H]6O)C(C)(C)C5CC[C@]43C)[C@H]12` (stereo partly specified) as the compound, how does the Potency read?
A: inactive

Q: Which Potency does the source give for `COc1ccc(-c2ccn(CC[C@](C)(C(=O)NO)S(C)(=O)=O)c(=O)c2)c(F)c1` here?
A: inactive

Q: With `O=C(OCC1=CC(Cl)C(O)C(OC(=O)c2ccccc2)C1O)c1ccccc1` (stereo unspecified) as the compound, how does the Potency read?
A: inactive

Q: For `COc1ccc(/C=C/C(=O)O[C@@H]2[C@@H](O[C@@H]3O[C@H](CO)[C@@H](O)[C@H](O)[C@H]3O)[C@@H](O)[C@H](O[C@H]3C4C=CO[C@@H](O[C@@H]5O[C@H](CO)[C@@H](O)[C@H](O)[C@H]5O)C4[C@@]4(CO)O[C@@H]34)O[C@H]2C)cc1` (stereo partly specified), which redox activity (% of DA3003) is on record?
A: 9.47% [at 11.5 µM]

Q: Which Potency does the source give for `O=C(CC1CC(c2ccc(F)cc2F)=NO1)N1CCOCC1` (stereo unspecified) here?
A: inactive

Q: With `OC[C@H]1O[C@@H](OC[C@H]2O[C@@H](OCc3ccccc3)[C@H](O)[C@@H](O)[C@@H]2O)[C@H](O)[C@@H](O)[C@@H]1O` as the compound, how does the Potency read?
A: inactive

Q: For `CC(C)(O)/C=C/C(=O)[C@](C)(O)[C@H]1[C@H](O)C[C@@]2(C)[C@@H]3CC=C4[C@@H](C=C(O[C@@H]5O[C@H](CO)[C@@H](O)[C@H](O)[C@H]5O)C(=O)C4(C)C)[C@]3(C)C(=O)C[C@]12C`, which Potency is on record?
A: inactive

Q: Which Potency does the source give for `CO[C@@H]1[C@]2(O)C(=O)N3/C=C\C(C)(C)c4[nH]c5ccccc5c4/C=C\3C(=O)N2[C@]23[C@H](CO)C(C)(C)N2c2ccccc2[C@]13O` here?
A: inactive

Q: With `C[C@H]1CC(=O)C2=C(C1)C(O)C(O)[C@@]1(O)[C@H]2C(=O)c2cccc(O)c2[C@@H]1O` (stereo partly specified) as the compound, how does the Potency read?
A: inactive

Q: For `CC1(C)CCC2(C(=O)O)CCC3(C)C(=CCC4C5(C)CCC(O)C(C)(CO)C5C(O)CC43C)C2C1` (stereo unspecified), which Potency is on record?
A: inactive

Q: With `COC(=O)C1=COC(OC2OC(CO)C(O)C(O)C2O)C2C(C)C(OC(C)=O)C(OC(=O)c3ccccc3)C12` (stereo unspecified) as the compound, how does the Potency read?
A: inactive

Q: Which Potency does the source give for `C/C=C(\C)C(=O)OC[C@H]1O[C@H](O[C@H]2O[C@H](CO)[C@@H](O)[C@H](O)[C@H]2O[C@@H]2O[C@H](CO)[C@@H](O)[C@H](O)[C@H]2O)[C@H](O[C@@H]2O[C@H](CO)[C@@H](O)[C@H](O)[C@H]2O)[C@@H](O)[C@@H]1O` here?
A: inactive

Q: For `COc1ccc(C2C(C(=O)O)C(C(=O)O)C2c2ccc(OC)cc2O[C@@H]2O[C@H](CO)[C@@H](O)[C@H](O)[C@H]2O)c(O[C@@H]2O[C@H](CO)[C@@H](O)[C@H](O)[C@H]2O)c1` (stereo partly specified), which Potency is on record?
A: inactive
